Here are results for 40 compounds from PubChem BioAssay (NCATS).

Records with an inconclusive call do not appear. Activity calls are given as the source filed them. Calls come from the whole dose curve; as a rule, active = well fitted cell-killing curve with a large enough effect; inconclusive = small, poorly fitted or top-dose-only effect, or effect the other way; inactive = no such curve, though single readings can be large or run the other way.
Potency is the fitted concentration of half-maximal effect.

The test can be described thus: Quantitative High-Throughput drug screen in 47 multiple myeloma cell lines against the NCATS MIPE library collection: KHM11_PLB cell viability assay (AID 1918962). Note: nearly all actives have a fitted effect of over 35% in size. The note with it: KHM11 myeloma cell viability, CellTiter-Glo ATP luminescence, 48 h; series mostly up to 45.8 µM; viability, % of DMSO control: at the top concentration. An excerpt: PI: Beverly A. Mock Ph.D.
Laboratory of Cancer Biology and Genetics,
Center for Cancer Research, National Cancer Institute,
National Institute of Health, Bethesda, Maryland
Drug resistance and disease progression are common in multiple myeloma (MM) patients, underscoring the need for new therapeutic combinations. […] We hypothesized that effective combinations would reduce MYC expression and enhance p16 activity. […] These preclinical data identify potentially useful drug combinations for evaluation in drug-resistant MM and reveal potential mechanisms of combined drug sensitivity.
Described herein is the primary MIPE qHTS used to cherrypick compounds. Validated compounds were then further tested for potential synergistic activiy.
[1] Peat TJ, Gaikwad SM, Dubois W, Gyabaah-Kessie N, Zhang S, Gorjifard S, Phyo Z, Andres M, Hughitt VK, Simpson RM, Miller MA, Girvin AT, Taylor A, Williams D, D'Antonio N, Zhang Y, Rajagopalan A, Flietner E, Wilson K, Zhang X, Shinn P, Klumpp-Thomas C, McKnight C, Itkin Z, Chen L, Kazandijian D, Zhang J, Michalowski AM, Simmons JK, Keats J, Thomas CJ, Mock BA. Drug combinations identified by high-throughput screening promote cell cycle transition and upregulate Smad pathways in myeloma. Cancer Lett. 2023 Aug 1;568:216284. doi: 10.1016/j.canlet.2023.216284. Epub 2023 Jun 24. PMID: 37356470; PMCID: PMC10408729.
SEQUENCE No. (e.g., 1, 2, 3, etc.); […] (e.g., Cells, Incubation, Reagent, etc.); VALUE and DESCRIPTION.
1; Cells; 5 uL; white, solid bottom 1536-well Greiner assay plate.
2; Compounds; 23 nL; Kalypsis pin tool (Wako USA) equipped with a 1536-well pin head to transfer to the assay plates.
3; Incubation; 48 hours; 37C incubation.
4; Reagent;5uL; CellTiter Glo (Promega).
5; Detector; 425V; Luminescence; Viewlux PerkinElmer.
NOTES (numbers refer to Sequence numbers above)
1. The cell-based screening methods employed in this study were like those previously published. Briefly, the corresponding myeloma cell lines were screened in 1,536-well plates with 500 cells, 5-uL per well for inhibition of cell viability (assessed by measuring ATP levels with CellTiterGlo).
2. NCATS MIPE 4.0 library of approved and investigational drugs were added using the Kalypsis pin tool. Wells treated with DMSO only for 100% viability and media only wells for 0% viability were used as controls.
3. The assay plates were covered and incubated for 48 hours in a 37C, 5% CO2 incubator with controlled humidity.
4. After 48 hours, CellTilter-GloTM luminescent substrate mix (Promega) reagent was added to the assay plate and plates we incubated for 5 min at room temperature.
5. Signal was measured as median relative luminescence units on a ViewLux (PerkinElmer) multiplate reader.
[1] Heske CM, Davis MI, Baumgart JT, Wilson K, Gormally MV, Chen L, Zhang X, Ceribelli M, Duveau DY, Guha R, Ferrer M, Arnaldez FI, Ji J, Tran HL, Zhang Y, Mendoza A, Helman LJ, Thomas CJ. Matrix Screen Identifies Synergistic Combination of PARP Inhibitors and Nicotinamide Phosphoribosyltransferase (NAMPT) Inhibitors in Ewing Sarcoma. Clin Cancer Res. 2017 Dec 1;23(23):7301-7311. doi: 10.1158/1078-0432.CCR-17-1121. Epub 2017 Sep 12. PMID: 28899971; PMCID: PMC6636827.
For orientation: In ATP-based viability assays light output follows the ATP content of the culture.
For `CCCCN1CCC(CNC(=O)c2c3n(c4ccccc24)CCCO3)CC1`, the Potency is 11800 nM (active). `C[C@@H]1COC(Nc2ccc3ncnc(Nc4ccc(OCc5nccs5)c(Cl)c4)c3c2)=N1`: the Potency is 16600 nM (active). `COC(=O)[C@]12CCC(C)(C)C[C@@H]1[C@@H]1C(=O)C=C3[C@@]4(C)C=C(C#N)C(=O)C(C)(C)[C@@H]4CC[C@@]3(C)[C@]1(C)CC2`: the Potency is 469 nM (active). Still for that read-out and setting: the figure for `CNC(=O)c1c(F)cccc1Nc1nc(Nc2cc3c(cc2OC)CCN3C(=O)CN(C)C)nc2[nH]ccc12` is 9350 nM (active); for `Cc1c(CN2CCN(S(C)(=O)=O)CC2)sc2c(N3CCOCC3)nc(-c3cnc(N)nc3)nc12` it is 33.2 nM (active); for `CC[C@H]1CN2CCc3cc(OC)c(OC)cc3[C@H]2C[C@@H]1C[C@@H]1NCCc2cc(OC)c(OC)cc21` it is 166 nM (active).

Regarding `COc1cc(C(=O)N2CCC(N3CCN(C)CC3)CC2)ccc1Nc1ncc2c(n1)N(C)c1ccccc1C(=O)N2C`, the Potency is 7430 nM (active).

In the case of `Nc1nc(NCCNc2ncc(-n3ccnc3)c(-c3ccc(Cl)cc3Cl)n2)ccc1[N+](=O)[O-]`, the Potency is 5260 nM (active). On the same count and under the same terms, the value for `CC1=C(CO)C(=O)O[C@@H]([C@@H](C)[C@H]2CC[C@H]3[C@@H]4C[C@H]5O[C@]56[C@@H](O)C=CC(=O)[C@]6(C)[C@@H]4CC[C@]23C)C1` was 209 nM (active); that for `CC1(C)OC2=C(C(=O)c3ccccc3C2=O)[C@H](NCc2ccccc2)[C@H]1O` was 2640 nM (active); that for `CNC(=O)c1cc(Oc2ccc(NC(=O)Nc3cc(C(C)(C)C)nn3-c3ccc4ncccc4c3)c(F)c2)ccn1` was 2640 nM (active). The same measure, in the same setting: the value for `Nc1nc(Nc2ccc(S(N)(=O)=O)cc2)nn1C(=O)c1c(F)cccc1F` was 2960 nM (active). `CNC(=O)c1ccc(-c2cnc3ncc(Cc4ccc5ncccc5c4)n3n2)cc1F`: the “viability, % of DMSO control” value is 119% (inactive). In the case of `O=C(NCCCNc1nc(Nc2cccc(NC(=O)N3CCCC3)c2)ncc1I)c1cccs1`, the Potency was 1320 nM (active). The same measure, in the same setting: the value for `Cc1[nH]c2ccccc2c1CCNCc1ccc(C=CC(=O)NO)cc1` was 148 nM (active).

In the case of `CC(C)c1nn(-c2c(Cl)cccc2Cl)c2nc(Cc3ccc(OCCO)cc3)[nH]c(=O)c12`, the Potency is 148 nM (active). Consider `Nc1ccccc1NC(=O)c1ccc(CNC(=O)OCc2cccnc2)cc1`, for which the Potency is 4180 nM (active).

Regarding `COc1cc(C(=O)NS(=O)(=O)c2ccccc2C)ccc1Cc1cn(C)c2ccc(NC(=O)OC3CCCC3)cc12`, the Potency was 10500 nM (active). Still for that read-out and setting: the figure for `O=C(C=Cc1cccnc1)NCCCCC1CCN(C(=O)c2ccccc2)CC1` is 23.5 nM (active). `C[C@H]1C[C@@H]2[C@@H]([C@@H](O)C[C@@]3(C)[C@H]2CC[C@]3(O)C(=O)CO)[C@@]2(C)C=CC(=O)C=C12`: the “viability, % of DMSO control” value is 89.5% (inactive). Same read-out and setting: the value for `CCCCCCCCCC(=O)N[C@@H](Cc1c[nH]c2ccccc12)C(=O)N[C@H](CC(N)=O)C(=O)N[C@@H](CC(=O)O)C(=O)N[C@@H]1C(=O)NCC(=O)N[C@@H](CCCN)C(=O)N[C@@H](CC(=O)O)C(=O)N[C@H](C)C(=O)N[C@@H](CC(=O)O)C(=O)NCC(=O)N[C@H](CO)C(=O)N[C@@H]([C@@H](C)CC(=O)O)C(=O)N[C@@H](CC(=O)c2ccccc2N)C(=O)O[C@@H]1C` was 92.4% (inactive).

Take `CC(C)c1cnn2c(NCc3ccccc3)cc(N[C@@H](CO)[C@H](O)CO)nc12`: the Potency was 148 nM (active). Still for that read-out and setting: the figure for `COc1cc2c(Nc3ccc(NC(=O)c4ccccc4)cc3)ncnc2cc1OCCCN1CCOCC1` is 8330 nM (active). The same measure, in the same setting: the value for `CN1CCN(c2cc(C(=O)Nc3ccc4c(c3)-c3c(c(C(N)=O)nn3-c3ccc(F)cc3)CC4)c(Cl)cn2)CC1` was 5900 nM (active). `COc1cc(Nc2ncc(F)c(Nc3ccc4c(n3)N(COP(=O)(O)O)C(=O)C(C)(C)O4)n2)cc(OC)c1OC`: the Potency is 1480 nM (active). The same measure, in the same setting: the figure for `COC(=O)c1ccc2c(C(=Nc3ccc(N(C)C(=O)CN4CCN(C)CC4)cc3)c3ccccc3)c(O)[nH]c2c1` is 26400 nM (active); for `CN1CCN(Cc2ccc(NC(=O)Nc3ccc(Oc4cc(NC(=O)C5CC5)ncn4)cc3)cc2C(F)(F)F)CC1` it is 132 nM (active). Take `COc1cc2c(Oc3ccc(NC(=O)C4(C(=O)Nc5ccc(F)cc5)CC4)cc3F)ccnc2cc1OCCCN1CCOCC1`: the Potency was 7430 nM (active). On the same count and under the same terms, the figure for `CC(C)(C)OC(=O)Nc1ccc(-c2cc(C(=O)NCCCCCCC(=O)NO)no2)cc1` is 5900 nM (active); for `CCN(CC)CCCCNc1ncc2cc(-c3cc(OC)cc(OC)c3)c(NC(=O)NC(C)(C)C)nc2n1` it is 9350 nM (active). The same measure, in the same setting: the figure for `COc1cc2ncn(-c3cc(OCc4ccccc4C(F)(F)F)c(C(N)=O)s3)c2cc1OC` is 18700 nM (active). Same read-out and setting: the figure for `Cc1ccc(-c2ncn(-c3ccc(Nc4nccc(-c5cccc(N6CCOCC6)c5)n4)cc3)n2)cn1` is 118 nM (active); for `Cc1coc2c1C(=O)C(=O)c1c-2ccc2c1CCCC2(C)C` it is 7430 nM (active). With `CCS(=O)(=O)c1cccc(-c2cc(C(=O)NC3CCN(C)CC3)c(C)c3[nH]c4ncc(C)cc4c23)c1`, the Potency is 526 nM (active). Still for that read-out and setting: the figure for `CCCCc1nc2cc(C=CC(=O)NO)ccc2n1CCN(CC)CC` is 1480 nM (active); for `CCOc1cc2ncc(C#N)c(Nc3ccc(F)c(Cl)c3)c2cc1NC(=O)C=CCN(C)C` it is 20900 nM (active). For `O=C(c1ccc(Nc2nccc(-c3cc4ccccc4s3)n2)cc1)N1CCC(N2CCCC2)CC1`, the Potency was 3720 nM (active).

As to `COc1cccc(-c2ccc(NC(=O)C3=C(C(=O)O)CCC3)c(F)c2)c1`, the “viability, % of DMSO control” value was 132% (inactive). As to `COc1ccc(F)c(F)c1C(=O)c1cnc(NC2CCN(S(C)(=O)=O)CC2)nc1N`, the Potency is 1870 nM (active). Still for that read-out and setting: the value for `Cc1nc(N)ncc1-c1nc(N2CCOCC2)c2sc(C(C)(C)O)cc2n1` was 662 nM (active).
